Screening data: PubChem, National Center for Advancing Translational Sciences (NCATS)
CBFb RUNX1 block: inhibitors of human CBF-beta and RUNX1 interaction; AlphaScreen CBFb-His/RUNX1-biotin binding, biochemical; Potency, µM (top dose mostly 59.8 µM), actives largely listed as inhibitors; 230,000 tested, under 10 active; AID 1477
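CBFb-His/RUNX1-biotin, 30 nM each, preincubated 20 min RT; compound 15 min RT; Ni + streptavidin beads 50 ng each, 90 min RT; AlphaScreen read.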
ALDH1A1 block: inhibitors of human aldehyde dehydrogenase 1A1. P00352. Purified ALDH1A1, NADH fluorescence, propionaldehyde substrate. Potency, µM (highest dose often 75.3 µM), actives largely listed as inhibitors. 220,000 tested, 7.3% active; active means well fitted inhibition curve with a large enough effect, not every such curve was filed as active; inconclusive means small, poorly fitted or top-dose-only effect, or another doubt; inactive means no such curve, though single readings can be large or run the other way
HttQ103 aggreg: inhibitors of mutant huntingtin aggregate formation in PC12 cells; 220,000 tested, 1.1% active; Potency, µM (highest dose often 46.1 µM), usual class: inhibitors; PC12 HttQ103-GFP aggregates, Acumen cytometry, 40 h; further: nearly all actives have a fitted effect of over 60% in size
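Steps: seed 1500 PC12 HTTQ103-GFP cells/well; add tebufenozide, 100 nM final; add compound titration; add ATPLite reagent; quantify GFP aggregates by laser scanning cytometry.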
JMJD2E inh: JMJD2E (human) inhibition. B2RXH2. JMJD2E catalytic domain, FDH-coupled NADH fluorescence (FDH is formaldehyde dehydrogenase). Potency, µM (series often up to 57.1 µM), hits mostly inhibitors. 230,000 tested, 1.6% active. AID 2147; active means well fitted inhibition curve with a large enough effect, not every such curve was filed as active; inconclusive means small, poorly fitted or top-dose-only effect, or another doubt; inactive means no such curve, though single readings can be large or run the other way; further: nearly all actives have a fitted effect of over 50% in size
Target sequence (B2RXH2 1-337 limits assumed): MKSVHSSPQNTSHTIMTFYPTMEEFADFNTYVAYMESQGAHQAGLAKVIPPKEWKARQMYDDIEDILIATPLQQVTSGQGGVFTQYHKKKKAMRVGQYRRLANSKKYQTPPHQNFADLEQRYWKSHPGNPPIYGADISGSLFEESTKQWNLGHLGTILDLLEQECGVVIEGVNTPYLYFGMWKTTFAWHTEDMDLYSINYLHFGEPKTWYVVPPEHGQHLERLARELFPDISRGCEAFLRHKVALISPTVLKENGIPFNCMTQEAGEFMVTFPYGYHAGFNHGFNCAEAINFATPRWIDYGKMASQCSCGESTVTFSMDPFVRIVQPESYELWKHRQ
HTT cytoprotect: cytoprotection in Huntington HTT-Q103 PC12 cell model | PC12 HTT-Q103 induced, cytoprotection, ATP luminescence, 40 h | Potency, µM (titrated, usually from 56.4 µM), actives largely listed as activators | 230,000 tested, 0.14% active; further: nearly all actives have a fitted effect of over 45% in size
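PC12 cells stably carrying ecdysone-inducible Htt exon 1 (Q103)–GFP were induced with 100 nM tebufenozide (final) alongside library compounds in a dose series. Cytoprotection was scored as retained ATP by ATPlite luminescence.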
HPGD block: HPGD (human) dehydrogenase inhibition; 150,000 tested, 4.3% active; AID 894; purified HPGD, NADH fluorescence kinetic, PGE2 substrate; Potency, µM, actives largely listed as inhibitors; active means well fitted inhibition curve with a large enough effect, not every such curve was filed as active; inconclusive means small, poorly fitted or top-dose-only effect, or another doubt; inactive means no such curve, though single readings can be large or run the other way
Target sequence (P15428 whole entry, looked up): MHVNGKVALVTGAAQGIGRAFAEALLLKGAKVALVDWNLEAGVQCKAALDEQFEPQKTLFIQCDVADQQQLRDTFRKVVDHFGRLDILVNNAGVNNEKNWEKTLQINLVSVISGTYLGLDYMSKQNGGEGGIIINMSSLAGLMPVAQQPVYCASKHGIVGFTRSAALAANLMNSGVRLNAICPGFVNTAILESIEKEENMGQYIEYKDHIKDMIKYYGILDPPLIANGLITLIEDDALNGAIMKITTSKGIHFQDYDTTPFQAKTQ
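20 nM HPGD preincubated 15 min at room temperature with compound in 50 mM Tris-HCl pH 8, 0.01% Tween 20. Started with 1 mM NAD+ and 30 uM prostaglandin E2; NADH fluorescence (360/450 nm) read 5 times over 30-s intervals, last minus first.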
A number is an active result; 0 = inactive; ? = inconclusive; - = no result given; ! = a repeat was not active; [ ] = remark or other dose. Sampled rows, rich in hits. Any-hit rate of the full collection: about 9.8%. Unless noted, the call rests on the fitted dose curve; in most records, active means well fitted curve in the direction sought with a large enough effect; inconclusive means small, poorly fitted or top-dose-only effect, or another doubt; inactive means no such curve, though single readings can be large; an effect the other way counts as inactive or inconclusive.

SMILES | CBFb RUNX1 block | ALDH1A1 block | HttQ103 aggreg | JMJD2E inh | HTT cytoprotect | HPGD block
Cc1cc(Cc2cc(C)c(N)cc2N)c(N)cc1N | - | ? | - | - | 0[10 µM] | 0
CNC(C(=O)c1ccccc1)C(OC)c1ccccc1 (configuration not stated) | 0 | ? | ? | 0 | 0 | 0
CC(=O)C1=C(O)[C@@H]2[C@@H]3c4c[nH]c5cccc(c45)C[C@@H]3C(C)(C)N2C1=O | 0 | ? | - | 12.6µM | 0 | 0
O.O.[NH-]C1(C(=O)O)CCCC1.[NH-]C1(C(=O)O)CCCC1.[Ni+2] | - | 0[13.5 µM] | - | - | 0[10 µM] | 0
CN1CC[C@@]2(C)c3cc(O)ccc3N(C)C12 (some centres not stated) | 0 | ? | - | 5µM | - | 0
Cc1ccc(N2C(=O)NC(=O)/C(=C\c3ccc(N4CCOCC4)cc3)C2=O)cc1 | 0 | 11.2µM | 0 | ? | - | 35.5µM
CC(=O)[C@@H]1CC[C@@H]2[C@@H]3CCC4=CC(=O)CC[C@@]4(C)[C@H]3CC[C@]21C | 0 | 0 | - | 0 | 0 | 0
C/C=C1\C[N@@+]2(C)CC[C@@]34C(=C(C=O)[C@H]1C[C@H]32)Nc1ccccc14 | 0 | ? | - | ? | 0 | 16µM
COC12C(COC(N)=O)C3=C(C(=O)C(C)=C(N)C3=O)N1CC1C2N1C (configuration not stated) | 0 | - | 0[9.22 µM] | 0 | 0[10 µM] | -
O=C1N[C@@]2(CN3CCC2CC3)C(=O)N1CN(Cc1ccccc1)c1ccccc1 | - | 0[13.5 µM] | - | - | 0[10 µM] | 0
C[C@]1(O)CC[C@H]2[C@@H]3[C@@H](O)CC4=CC(=O)CC[C@@]4(C)[C@H]3CC[C@]21C | - | 0[13.5 µM] | - | - | 0[10 µM] | 0
O=c1c(O)c(-c2ccc(O)c(O)c2)oc2c(O)c(O)cc(O)c12 | 0 | 35µM | - | 2.8µM | 0 | 18µM
Nc1nc(=S)c2ncn(C3OC(CO)C(O)C3O)c2[nH]1 (configuration not stated) | ? | 7.9µM | 0[9.22 µM] | ? | 0[10 µM] | -
COCCN(C(=O)CCl)c1c(C)cccc1C | 0 | - | - | - | - | -
N[C@@H](Cc1cc(I)c(O)c(I)c1)C(=O)O | ? | 11.2µM! | 0 | 0 | 0 | 0
Cc1cc(/C=C2/C(=O)NC(=O)N(c3ccc(Br)cc3)C2=O)c(C)n1C | 0 | 0 | 0[9.22 µM] | 0 | 0[10 µM] | -
C=C1C(=O)O[C@@H]2C[C@@H](C)[C@@H]3C=CC(=O)[C@@]3(C)[C@@H](O)[C@H]12 | 0 | ? | 2.2µM | 0 | ? | -
CCOC(=O)c1c(/N=C/c2c(O)n(-c3cccc(C)c3)c(=O)[nH]c2=O)sc2c1CCCC2 | 0 | ? | 0 | 0 | 0[10 µM] | 0
NC1=NC([S][Hg][c]2ccc(N)cc2)c2ncn([C@@H]3O[C@H](CO)[C@@H](O)[C@@H]3O)c2N1 (some centres not stated) | - | 0.1µM | - | - | - | 0.05µM
C1CCOC1 | 0 | ? | - | - | 0 | 0
COc1ccc(OCC#CCN2CCCCCC2)cc1 | 0 | 22.4µM | 0 | ? | - | -
O=c1[nH]c(SCc2ccccc2Cl)nc2c1CCCC2 | 0 | 0 | 0 | 0 | 0[1.9 µM] | 2µM
CN=C=O | 0 | 0 | - | - | 0 | 0
C[C@]12O[C@H](C[C@]1(O)CO)n1c3ccccc3c3c4c(c5c6ccccc6n2c5c31)CNC4=O | - | - | 1.58µM | - | 0 | -
NC(Cc1ccc(Oc2cc(I)c(O)c(I)c2)c(I)c1)C(=O)O (configuration not stated) | - | - | 0 | - | 0 | -
SMILES | CBFb RUNX1 block | ALDH1A1 block | HttQ103 aggreg | JMJD2E inh | HTT cytoprotect | HPGD block
Oc1c(Cl)c(Cl)c(Cl)c(Cl)c1Cl | 0 | 17.8µM! | - | 0 | ? | -
CCCCCCn1c(O)c(C=Nc2c(C)n(C)n(-c3ccccc3)c2=O)c(=O)[nH]c1=O | 0 | ? | 0 | ? | 0 | ?
C=CCN1C(=O)NC(=O)/C(=C\c2ccc(-c3ccccc3[N+](=O)[O-])o2)C1=O | 0 | 22µM | 0[9.22 µM] | 0 | 0 | -
CC(=O)[C@H]1CC[C@H]2[C@@H]3CCC4=CC(=O)CC[C@]4(C)[C@H]3CC[C@]12C | 0 | 11µM! | 0 | 0 | 0[1.9 µM] | 0
CC(=O)c1cccc(NC2=NCC(C)S2)c1 (configuration not stated) | 0 | 0 | 0 | 0 | 0 | 14µM
CN(C)[C@@H]1C(=O)C(C(N)=O)=C(O)[C@@]2(O)C(=O)C3=C(O)c4c(O)cccc4[C@@](C)(O)[C@H]3[C@H](O)[C@@H]12 | - | 28µM! | 0 | ? | 0 | 7.1µM
CC(C)(C)c1cc([N+](=O)[O-])cc(C(C)(C)C)c1O | 0 | 0 | 7.9µM | 0 | 0 | -
O=C1NC(=O)N(c2ccc3c(c2)OCO3)C(=O)/C1=C\c1ccsc1 | 0 | - | 0[9.22 µM] | ? | 0[10 µM] | -
CCC(=NCCCN1CCOCC1)c1c(O)n(-c2ccccc2C)c(=O)[nH]c1=O | 0 | - | 0[9.22 µM] | 0 | 0[10 µM] | -
O=C1NC(=O)C2(Cc3ccccc3N3CCCC32)C(=O)N1Cc1ccccc1 (configuration not stated) | 0 | ? | 0 | 0 | 0 | 0
